Source: PubChem BioAssay
Compounds with a hit are over-represented: about 12% of the library has one in this group of screens.
HP1b binding inh: blocks HP1-beta chromodomain binding to methylated histone tails. P83916. AlphaScreen HP1-beta / biotin-H3K9me3 peptide binding. Potency, µM (top dose mostly 114 µM), usual class: inhibitors. 390,000 tested, 0.56% active. AID 540317; further: nearly all actives have a fitted effect of over 70% in size
Target sequence (P83916 whole entry, looked up): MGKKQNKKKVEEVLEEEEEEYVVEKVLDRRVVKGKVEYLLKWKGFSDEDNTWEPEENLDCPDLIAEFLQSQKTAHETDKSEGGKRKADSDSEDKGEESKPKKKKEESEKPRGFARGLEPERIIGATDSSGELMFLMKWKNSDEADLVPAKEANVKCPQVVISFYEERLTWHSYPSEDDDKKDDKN
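HP1-beta protein (50 nM final) preincubated 30 min at room temperature with biotinylated H3(1-18)K9me3 peptide (50 nM) in PBS pH 7.4, 0.01% Tween-20, then compound added for 30 min. AlphaScreen streptavidin donor/nickel chelate acceptor beads (10 ug/mL final), 30 min dark, luminescence read.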
G9a inh: blocks human histone lysine methyltransferase G9a | G9a H3K9 monomethylation, AlphaScreen, 2 h | Potency, µM (series often up to 102 µM), hits mostly inhibitors | 350,000 tested, 8.8% active | AID 504332; further: nearly all actives have a fitted effect of over 75% in size
Target sequence (Q96KQ7 913-1193 limits assumed): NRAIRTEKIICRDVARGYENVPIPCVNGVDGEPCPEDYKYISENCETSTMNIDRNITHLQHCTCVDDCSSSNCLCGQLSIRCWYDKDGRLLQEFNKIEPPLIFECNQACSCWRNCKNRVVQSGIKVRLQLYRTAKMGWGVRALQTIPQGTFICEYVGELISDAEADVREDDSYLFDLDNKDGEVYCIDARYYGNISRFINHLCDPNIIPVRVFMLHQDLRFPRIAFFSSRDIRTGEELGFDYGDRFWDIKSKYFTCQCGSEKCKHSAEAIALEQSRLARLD
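Step 1: enzyme (final 20 nM) with compound, 15 min RT. Step 2: substrate peptide 500 nM and SAM 20 uM, 2 h RT. Step 3: anti-H3K9me1 antibody and AlphaScreen beads, 10 min, then plate read.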
Sfp PPTase inh: Sfp phosphopantetheinyl transferase inhibition. Q9F4F7. Biochemical Sfp PPTase activity, qHTS. Potency, µM, hits mostly inhibitors. 310,000 tested, 3.5% active. AID 1490;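 further: the enzyme is Sfp with the accession as filed and its product quenches rhodamine fluorescence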
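After 15 min at room temperature with compound, 15 nM Sfp received 5 uM rhodamine-CoA plus 12.5 uM BHQ-2-ybbR (50 mM Hepes pH 7.6, 10 mM MgCl2). Rate came from the fluorescence difference over 30 min, ex 525/em 598 nm.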
JMJD2A Tudor inh: JMJD2A Tudor domain (human) inhibition | O75164 | AlphaScreen JMJD2A-Tudor / H3K4me3 peptide binding | Potency, µM (doses to about 114 µM), usual class: inhibitors | 390,000 tested, 4.4% active | AID 504339; further: nearly all actives have a fitted effect of over 50% in size
L3MBTL1 inh: L3MBTL1 (human) inhibition. Q9Y468. AlphaScreen L3MBTL1–H3K9me1 peptide binding. Potency, µM (top dose mostly 57.1 µM), actives largely listed as inhibitors. 230,000 tested, 0.66% active; further: nearly all actives have a fitted effect of over 60% in size
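Displacement of a biotinylated histone H3(1-15) peptide monomethylated at Lys9 (75 nM) from L3MBTL1 (50 nM) was measured by AlphaScreen after a 30 min room-temperature compound incubation; cefsulodin titration served as intraplate control.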
BAZ2B inh: inhibitors of human BAZ2B bromodomain | Q9UIF8 | AID 504333 | 360,000 tested, 4.4% active | Potency, µM (series often up to 114 µM), most hits filed as inhibitors | AlphaScreen BAZ2B-H3K14Ac peptide displacement; further: nearly all actives have a fitted effect of over 60% in size
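Compounds, titrated to a top concentration of 110 uM, were incubated 30 min at room temperature with preformed BAZ2B/acetyl-K14 H3 peptide complex (50 nM each). Proximity signal was measured by AlphaScreen after 20 min with beads.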
A number is an active result; . = inactive; ? = inconclusive; / = no result given; [ ] = remark or other dose. The call rests on the fitted dose curve; in most records, active means well fitted curve in the direction sought with a large enough effect; inconclusive means small, poorly fitted or top-dose-only effect, or another doubt; inactive means no such curve, though single readings can be large; an effect the other way counts as inactive or inconclusive.

SMILES	HP1b binding inh	G9a inh	Sfp PPTase inh	JMJD2A Tudor inh	L3MBTL1 inh	BAZ2B inh
O=C(/C=C/c1cccc(F)c1)Nc1ccc(S(=O)(=O)Nc2ncccn2)cc1	.	.	.	.	.	.
COc1cc(CNCCN(C)C)c(Br)cc1OC1CCCC1	.	.	.	.	.	.
O=C(C1=C(O)C(=O)N(CCN2CCOCC2)C1c1ccc(F)cc1)c1cc2ccccc2o1 (stereo not drawn)	.	35µM	.	.	/	.
COc1ccc(CCNC(=O)CCc2c(C)c3cc4c(C)coc4c(C)c3oc2=O)cc1OC	.	.	/	.	/	.
Cc1[nH]n(C(N)=S)c(=O)c1N=Nc1cccc(Cl)c1	.	39.8µM	.	.	/	.
CCn1c(C(C)NC(=O)c2cccs2)n[nH]c1=S (stereo not drawn)	.	12.6µM	.	7.08µM	.	.
CCOC(=O)C1=C(CBr)NC(=O)NC1C (stereo not drawn)	.	28µM	.	?	.	50µM
COc1ccccc1N1CCN(C(=O)c2ccc([N+](=O)[O-])s2)CC1	.	45µM	.	.	.	.
COc1ccc(CNc2nc(-c3ccco3)nn2C(=O)CC(C)C)cc1	.	.	/	.	/	.
COC(=O)c1ccc(Cl)cc1NC(=O)/C=C/c1ccc(C)o1	.	?	25µM	.	.	.
Cc1ccc(NC(=O)COC(=O)/C=C/c2cccc(Cl)c2)cc1S(=O)(=O)N1CCOCC1	.	40µM	.	.	.	.
CCOc1ccc(N(C)C(CNS(=O)(=O)c2ccccc2)c2ccccc2)cc1 (stereo not drawn)	?	11.2µM	/	28.2µM	/	11.2µM
O=C(NNc1cc(Cl)cc(Cl)c1)c1cccs1	.	28.2µM	.	.	.	.
O=C1CN(C(=O)c2ccc(Br)o2)C(c2ccccc2)c2cc(Cl)ccc2N1 (stereo not drawn)	.	56µM	?	.	.	?
Cc1ccccc1-c1noc(-c2ccc(N3CCN(C)CC3)c([N+](=O)[O-])c2)n1	.	.	/	.	/	.
O=C(O)/C(CC(=O)c1ccc(Cl)cc1)=N/Nc1ccc([N+](=O)[O-])cc1[N+](=O)[O-]	.	.[2.33 µM]	.	40µM	/	40µM
CC(=O)c1cccc(N=Nc2c(C)[nH]c3ccccc23)c1	.	10µM	.	?	.	35.5µM
Cc1ccc([N+](=O)[O-])cc1S(=O)(=O)Nc1cccc(-c2ccc(N3CCCC3)nn2)c1	.	14.1µM	/	.	.	?
COc1ccc(N2CCN(C(=O)c3ccc(Cn4c(=S)[nH]c5ccc(N6CCOCC6)cc5c4=O)cc3)CC2)cc1	.	?	71µM	.	/	.
CC(C)(NO)/C(=N/O)c1cccs1	.	7.1µM	.	10µM	.	45µM
CC(=O)N1CCc2c(sc(NC(=O)CS(=O)(=O)c3ccc(F)cc3)c2C(N)=O)C1	.	50µM	/	.	.	.
CCC(=O)N1c2ccc(S(=O)(=O)N3CCC(C)CC3)cc2CC1C (stereo not drawn)	.	.	/	.	/	/
COc1ccc(-c2cn3c(C)c(C(=O)N4CCN(c5ccc(F)cc5)CC4)sc3n2)cc1	.	.	.	.	/	.
COCC(=O)N1CCC2(CC1)CN(c1ccncc1)C2	/	.[12.7 µM]	.	/	/	/
CC(=O)O[C@H]1C[C@H]2CC[C@@H]3[C@H]4C[C@@H]([N+]5(C)CCCCC5)[C@@H](OC(C)=O)[C@]4(C)CC[C@@H]3[C@@]2(C)C[C@@H]1[N+]1(C)CCCCC1	/	/	.	/	/	/
SMILES	HP1b binding inh	G9a inh	Sfp PPTase inh	JMJD2A Tudor inh	L3MBTL1 inh	BAZ2B inh
CC1CCN(S(=O)(=O)c2ccc3c(c2)CCN3C(=O)Nc2ccc(Br)cc2)CC1	.	.	/	.	/	.
CCOc1ccc(N2CC(NC(=O)C3CCCCC3)CC2=O)cc1 (stereo not drawn)	.	.	/	.	/	.
CC(=O)N1CCC2(CC1)C(C#N)=C(N)Oc1n[nH]c(C)c12	.	.	.	.	.	.
CCOC(=O)CCn1c(CC(=O)OCC)nc2ccccc21	.	50µM	.	.	.	?
O=C(NCC(c1ccco1)N1CCCC1)c1ccccc1Sc1ccc(C(F)(F)F)cc1[N+](=O)[O-] (stereo not drawn)	.	10µM	/	?	.	?
CCc1sc(-c2cc3ccccc3oc2=O)nc1-c1ccc(C)cc1	.	/	/	.	/	/
COc1ccc(S(=O)(=O)O)cc1P(=O)(c1ccccc1)c1ccccc1	.	.	.	.	/	.
COc1cccc(N(CC(=O)NCCSCc2ccco2)S(=O)(=O)c2ccccc2)c1	.	.	.	.	/	?
Cc1cccc(C)c1OCCn1c(C2CC(=O)N(Cc3ccc(F)cc3)C2)nc2ccccc21 (stereo not drawn)	.	.	/	?	/	?
